Source: PubChem BioAssay AID743314 (Broad Institute, 2014)
Potency and affinity values are given separately. Results filed as inconclusive are left out. Activity calls are given as the source filed them.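 Rule for the calls: active = fitted half-maximal concentration no higher than twice the top tested dose, in every repeat run; inconclusive = repeat runs disagree, poor fit, or flat partial inhibition; inactive = the rest.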

biological target: Endoplasmic reticulum aminopeptidase 1 (Homo sapiens) (UniProt Q9NZ08); test: ERAP1 aminopeptidase inhibitors, dose response, biochemical, cherry-pick, set 2, plate reader (AID 743314); details: Recombinant ERAP1, Leu-AMC fluorescence, 60 min; series mostly up to 11 µM;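 note: 0% = neutral control wells and -100% = L-leucinethiol positive control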
Sequence (Q9NZ08 whole entry, looked up): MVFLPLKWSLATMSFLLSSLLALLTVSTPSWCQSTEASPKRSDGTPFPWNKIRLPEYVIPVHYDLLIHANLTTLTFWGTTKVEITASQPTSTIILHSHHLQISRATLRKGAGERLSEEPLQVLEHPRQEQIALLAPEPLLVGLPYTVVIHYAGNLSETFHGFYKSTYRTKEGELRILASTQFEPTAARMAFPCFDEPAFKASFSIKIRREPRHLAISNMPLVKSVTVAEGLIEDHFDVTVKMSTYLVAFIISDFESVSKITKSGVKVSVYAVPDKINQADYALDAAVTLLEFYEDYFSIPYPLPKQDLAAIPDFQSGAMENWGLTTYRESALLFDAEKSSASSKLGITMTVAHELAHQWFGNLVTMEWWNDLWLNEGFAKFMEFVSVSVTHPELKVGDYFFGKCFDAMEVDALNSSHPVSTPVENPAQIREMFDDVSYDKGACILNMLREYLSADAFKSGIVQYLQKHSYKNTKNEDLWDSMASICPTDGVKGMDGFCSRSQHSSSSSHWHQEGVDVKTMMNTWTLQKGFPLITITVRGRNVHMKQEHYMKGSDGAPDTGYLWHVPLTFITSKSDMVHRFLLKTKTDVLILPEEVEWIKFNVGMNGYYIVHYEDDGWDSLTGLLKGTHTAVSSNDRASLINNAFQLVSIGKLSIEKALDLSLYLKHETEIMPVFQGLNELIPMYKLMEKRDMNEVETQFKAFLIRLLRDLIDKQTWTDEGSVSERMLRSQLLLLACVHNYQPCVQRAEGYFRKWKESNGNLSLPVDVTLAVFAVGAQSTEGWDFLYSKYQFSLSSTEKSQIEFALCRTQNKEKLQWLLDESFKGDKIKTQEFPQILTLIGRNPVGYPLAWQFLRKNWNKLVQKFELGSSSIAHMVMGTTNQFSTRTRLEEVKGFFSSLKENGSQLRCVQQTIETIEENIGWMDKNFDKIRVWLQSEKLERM

outcome, inactive:
CCN(CC)CCNC(=O)c1ccc(NC(=O)c2ccc(-n3cncn3)c([N+](=O)[O-])c2)cc1, CCN1CCN(CCCNC(=O)c2cc3c(s2)-c2ccccc2OC3)CC1, Cn1cnc(C(=O)N2CCN(C(=O)OC(C)(C)C)CC2)c1C(=O)N1CCN(C(=O)OC(C)(C)C)CC1, C[C@@H]1CCCCO[C@H](CN(C)C)[C@@H](C)CN([C@H](C)CO)C(=O)c2cc(NS(=O)(=O)c3ccc(Cl)cc3)ccc2O1, C[C@@H]1CN([C@H](C)CO)C(=O)c2cc(NS(=O)(=O)c3ccc(Cl)cc3)ccc2O[C@@H](C)CCCCO[C@@H]1CN(C)C, O=C(C[C@H]1CC[C@@H]2[C@H](COC[C@@H](O)CN2C(=O)Nc2cccc(Cl)c2)O1)N1CCCCC1, CN1CCN(S(=O)(=O)c2cccc(C(=O)Nc3cc(Cl)ccc3N3CCOCC3)c2)CC1, C[C@H]1CN([C@@H](C)CO)C(=O)CCCn2cc(nn2)CO[C@@H]1CN(C)Cc1ccccc1, CCOCc1c(C(=O)Nc2ccc(OC)nc2)oc2ccccc12, O=C(C[C@@H]1C=C[C@H](NC(=O)Nc2cccc(F)c2)[C@H](CO)O1)NCC1CCCCC1, CCOC(=O)C1CCN(S(=O)(=O)c2ccc3c(c2)CC(=O)N3C)CC1, Cc1ccc(OCC(=O)Nc2ccc(S(=O)(=O)N(C)C3CCN(C)CC3)cc2)c(C)c1, COc1ccc(CN(C)C[C@@H]2Oc3ccc(NS(=O)(=O)c4ccc(C)cc4)cc3C(=O)N([C@@H](C)CO)C[C@@H]2C)cc1, CCOc1ccc(NC(=O)C2CCCN2C(=O)Oc2ccccc2)cc1 (stereo not drawn), Cc1ccc(CN2C(=O)CCC2C(=O)NCCN2CCN(c3cccc(Cl)c3)CC2)cc1 (stereo not drawn), Cc1noc(C)c1NC(=O)N(C)C[C@H]1Oc2c(NC(=O)Nc3ccc(F)cc3)cccc2C(=O)N([C@@H](C)CO)C[C@@H]1C, C[C@H]1CCCCO[C@@H](CN(C)C)[C@@H](C)CN([C@@H](C)CO)C(=O)c2cc(NS(=O)(=O)c3ccc(Cl)cc3)ccc2O1, Cc1noc(C)c1NC(=O)N(C)C[C@@H]1Oc2c(NC(=O)Nc3ccc(F)cc3)cccc2C(=O)N([C@@H](C)CO)C[C@H]1C, C[C@@H]1CCCCO[C@H](CN(C)Cc2ccc(C(=O)O)cc2)[C@H](C)CN([C@@H](C)CO)C(=O)c2cc(NC(=O)Nc3ccc(C(F)(F)F)cc3)ccc2O1, CS(=O)(=O)N(CC(=O)N1CCOCC1)c1cccc(Cl)c1, Cc1cccc(C)c1NC(=O)CSc1nnc(NC(=O)c2ccccc2C(=O)O)s1, CCN(CC)CCCN=C1N[C@@H](c2cccc(C(F)(F)F)c2)C(C(=O)OC)=C(C)N1CC, CCn1c(SCC(=O)NCc2ccccc2)nnc1C(CO)NC(=O)c1ccccc1 (stereo not drawn), COc1ccc2c3c([nH]c2c1)[C@@H](CO)N(C(C)=O)CC31CN(S(=O)(=O)c2cccs2)C1, CN(C)C(=O)[C@H]1[C@H](CO)[C@H]2Cn3c(cccc3=O)[C@@H]1N2CC1CCCC1, N#Cc1c(N)n(CCNC(=O)c2ccccc2)c2nc3ccccc3nc12, C[C@H]1CN([C@@H](C)CO)C(=O)c2cccc(NC(=O)Nc3ccc(C(F)(F)F)cc3)c2O[C@H]1CN(C)C, CCn1c(SCC(=O)NC2CCCCC2)nc2ccccc2c1=O, Cc1ccc(S(=O)(=O)c2cc3ccc(O)cc3oc2=O)cc1C, COc1ccc(S(=O)(=O)NC[C@@H]2CC[C@H]3[C@H](CN3Cc3cc(F)ccc3F)O2)cc1, COc1ccc(CN(C)C[C@H]2Oc3c(NC(=O)NC4CCCCC4)cccc3C(=O)N([C@@H](C)CO)C[C@@H]2C)cc1, O=c1cc(CN2CCOCC2)c2cc(Cl)c(O)cc2o1, CC(=O)Nc1ccc2nc(NC(=O)CN3CCOCC3)sc2c1, COc1ccc(CN(C)C[C@@H]2Oc3c(NC(=O)NC4CCCCC4)cccc3C(=O)N([C@@H](C)CO)C[C@@H]2C)cc1, COc1ccccc1CN1[C@H](CO)[C@@H](c2ccccc2)C12CN(C(=O)c1ccccn1)C2, CN1C2=NCCN2C(=O)c2cc(Cl)ccc21

Activity change, negative = inhibition, inactive:
O=C(O)c1ccc(N2N=C(c3ccccc3)CC2c2ccccc2)cc1 (stereo not drawn) -7.44% [at 2.6 µM], C[C@@H]1CN([C@H](C)CO)C(=O)c2cc(NC(=O)C3CC3)ccc2O[C@H]1CN(C)Cc1ccncc1 26.1% [at 2.6 µM]
